# Measurements as given in the supplement of paper PMC4466140.
# B1: unnamed (peptide)
# chain: GQYRRTIVIPRRFFT
# Target: AgAbp1
# Experiment: SPOT peptide array binding signal intensity (averaged, normalized) (arbitrary units (background-subtracted, floor 0; scale differs between SH3 domains)); higher = stronger binding of the SH3 domain to the peptide
# Experimental: (§1)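 GST-tagged SH3 domains from S. cerevisiae (Sc), A. gossypii (Ag), C. albicans (Ca) and S. pombe (Sp) were incubated at 10 ug/ml overnight at 4 C on cellulose SPOT membranes carrying 292 synthetic 15-mer peptides mined from the S. cerevisiae proteome (cysteines replaced by serines). Binding was detected with anti-GST antibody, HRP secondary and chemiluminescence, quantified with Genespotter, and reported as normalized spot intensities averaged over biological replicates.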
row,Binder,SPOT peptide array binding signal intensity
1,B1,24.5

# Target: AgBbc1
# Experiment: as above
# Experimental: as §1
row,Binder,SPOT peptide array binding signal intensity
1,B1,25.5

# Target: AgBem1-D1
# Experiment: as above
# Experimental: as §1
row,Binder,SPOT peptide array binding signal intensity
1,B1,52

# Target: AgBzz1-D1
# Experiment: as above
# Experimental: as §1
row,Binder,SPOT peptide array binding signal intensity
1,B1,42.5

# Target: AgBzz1-D2
# Experiment: as above
# Experimental: as §1
row,Binder,SPOT peptide array binding signal intensity
1,B1,21

# Target: AgCyk3
# Experiment: as above
# Experimental: as §1
row,Binder,SPOT peptide array binding signal intensity
1,B1,42.5

# Target: AgFus1
# Experiment: as above
# Experimental: as §1
row,Binder,SPOT peptide array binding signal intensity
1,B1,619

# Target: AgHof1
# Experiment: as above
# Experimental: as §1
row,Binder,SPOT peptide array binding signal intensity
1,B1,68

# Target: AgHse1
# Experiment: as above
# Experimental: as §1
row,Binder,SPOT peptide array binding signal intensity
1,B1,478

# Target: AgLsb1
# Experiment: as above
# Experimental: as §1
row,Binder,SPOT peptide array binding signal intensity
1,B1,10

# Target: AgLsb4
# Experiment: as above
# Experimental: as §1
row,Binder,SPOT peptide array binding signal intensity
1,B1,211

# Target: AgMyo5
# Experiment: as above
# Experimental: as §1
row,Binder,SPOT peptide array binding signal intensity
1,B1,2.25

# Target: AgNbp2
# Experiment: as above
# Experimental: as §1
row,Binder,SPOT peptide array binding signal intensity
1,B1,56.5

# Target: AgRvs167
# Experiment: as above
# Experimental: as §1
row,Binder,SPOT peptide array binding signal intensity
1,B1,14.8

# Target: AgSho1
# Experiment: as above
# Experimental: as §1
row,Binder,SPOT peptide array binding signal intensity
1,B1,255

# Target: AgSla1-D1-D2
# Experiment: as above
# Experimental: as §1
row,Binder,SPOT peptide array binding signal intensity
1,B1,763

# Target: AgSla1-D3
# Experiment: as above
# Experimental: as §1
row,Binder,SPOT peptide array binding signal intensity
1,B1,11

# Target: CaAbp1-D1
# Experiment: as above
# Experimental: as §1
row,Binder,SPOT peptide array binding signal intensity
1,B1,168

# Target: CaAbp1-D2
# Experiment: as above
# Experimental: as §1
row,Binder,SPOT peptide array binding signal intensity
1,B1,172

# Target: CaBbc1
# Experiment: as above
# Experimental: as §1
row,Binder,SPOT peptide array binding signal intensity
1,B1,128

# Target: CaBem1-D1
# Experiment: as above
# Experimental: as §1
row,Binder,SPOT peptide array binding signal intensity
1,B1,24.5

# Target: CaBzz1-D1
# Experiment: as above
# Experimental: as §1
row,Binder,SPOT peptide array binding signal intensity
1,B1,60

# Target: CaBzz1-D2
# Experiment: as above
# Experimental: as §1
row,Binder,SPOT peptide array binding signal intensity
1,B1,45

# Target: CaCyk3
# Experiment: as above
# Experimental: as §1
row,Binder,SPOT peptide array binding signal intensity
1,B1,81

# Target: CaFus1
# Experiment: as above
# Experimental: as §1
row,Binder,SPOT peptide array binding signal intensity
1,B1,2340

# Target: CaHof1
# Experiment: as above
# Experimental: as §1
row,Binder,SPOT peptide array binding signal intensity
1,B1,5

# Target: CaHse1
# Experiment: as above
# Experimental: as §1
row,Binder,SPOT peptide array binding signal intensity
1,B1,45.8

# Target: CaLsb1
# Experiment: as above
# Experimental: as §1
row,Binder,SPOT peptide array binding signal intensity
1,B1,7

# Target: CaLsb4
# Experiment: as above
# Experimental: as §1
row,Binder,SPOT peptide array binding signal intensity
1,B1,94.5

# Target: CaMyo5
# Experiment: as above
# Experimental: as §1
row,Binder,SPOT peptide array binding signal intensity
1,B1,46.5

# Target: CaNbp2
# Experiment: as above
# Experimental: as §1
row,Binder,SPOT peptide array binding signal intensity
1,B1,564

# Target: CaRvs167
# Experiment: as above
# Experimental: as §1
row,Binder,SPOT peptide array binding signal intensity
1,B1,191

# Target: CaRvs167-3
# Experiment: as above
# Experimental: as §1
row,Binder,SPOT peptide array binding signal intensity
1,B1,1390

# Target: CaSho1
# Experiment: as above
# Experimental: as §1
row,Binder,SPOT peptide array binding signal intensity
1,B1,1460

# Target: CaSla1-D1-D2
# Experiment: as above
# Experimental: as §1
row,Binder,SPOT peptide array binding signal intensity
1,B1,60

# Target: CaSla1-D3
# Experiment: as above
# Experimental: as §1
row,Binder,SPOT peptide array binding signal intensity
1,B1,89.8

# Target: ScAbp1
# Experiment: as above
# Experimental: as §1
row,Binder,SPOT peptide array binding signal intensity
1,B1,71

# Target: ScBbc1
# Experiment: as above
# Experimental: as §1
row,Binder,SPOT peptide array binding signal intensity
1,B1,2.5

# Target: ScBem1-D1
# Experiment: as above
# Experimental: as §1
row,Binder,SPOT peptide array binding signal intensity
1,B1,9

# Target: ScBzz1-D1
# Experiment: as above
# Experimental: as §1
row,Binder,SPOT peptide array binding signal intensity
1,B1,17.5

# Target: ScBzz1-D2
# Experiment: as above
# Experimental: as §1
row,Binder,SPOT peptide array binding signal intensity
1,B1,78

# Target: ScCyk3
# Experiment: as above
# Experimental: as §1
row,Binder,SPOT peptide array binding signal intensity
1,B1,108

# Target: ScFus1
# Experiment: as above
# Experimental: as §1
row,Binder,SPOT peptide array binding signal intensity
1,B1,898

# Target: ScHof1
# Experiment: as above
# Experimental: as §1
row,Binder,SPOT peptide array binding signal intensity
1,B1,4.75

# Target: ScHse1
# Experiment: as above
# Experimental: as §1
row,Binder,SPOT peptide array binding signal intensity
1,B1,995

# Target: ScLsb1
# Experiment: as above
# Experimental: as §1
row,Binder,SPOT peptide array binding signal intensity
1,B1,10.2

# Target: ScLsb2
# Experiment: as above
# Experimental: as §1
row,Binder,SPOT peptide array binding signal intensity
1,B1,29

# Target: ScLsb3
# Experiment: as above
# Experimental: as §1
row,Binder,SPOT peptide array binding signal intensity
1,B1,210

# Target: ScLsb4
# Experiment: as above
# Experimental: as §1
row,Binder,SPOT peptide array binding signal intensity
1,B1,33

# Target: ScMyo3
# Experiment: as above
# Experimental: as §1
row,Binder,SPOT peptide array binding signal intensity
1,B1,12.5

# Target: ScMyo5
# Experiment: as above
# Experimental: as §1
row,Binder,SPOT peptide array binding signal intensity
1,B1,10

# Target: ScNbp2
# Experiment: as above
# Experimental: as §1
row,Binder,SPOT peptide array binding signal intensity
1,B1,346

# Target: ScPex13
# Experiment: as above
# Experimental: as §1
row,Binder,SPOT peptide array binding signal intensity
1,B1,15.2

# Target: ScRvs167
# Experiment: as above
# Experimental: as §1
row,Binder,SPOT peptide array binding signal intensity
1,B1,69.3

# Target: ScSho1
# Experiment: as above
# Experimental: as §1
row,Binder,SPOT peptide array binding signal intensity
1,B1,1020

# Target: ScSla1-D1-D2
# Experiment: as above
# Experimental: as §1
row,Binder,SPOT peptide array binding signal intensity
1,B1,205

# Target: ScSla1-D3
# Experiment: as above
# Experimental: as §1
row,Binder,SPOT peptide array binding signal intensity
1,B1,54.5

# Target: SpAbp1-D1
# Experiment: as above
# Experimental: as §1
row,Binder,SPOT peptide array binding signal intensity
1,B1,242

# Target: SpBbc1
# Experiment: as above
# Experimental: as §1
row,Binder,SPOT peptide array binding signal intensity
1,B1,12.5

# Target: SpBzz1-D1
# Experiment: as above
# Experimental: as §1
row,Binder,SPOT peptide array binding signal intensity
1,B1,107

# Target: SpBzz1-D2
# Experiment: as above
# Experimental: as §1
row,Binder,SPOT peptide array binding signal intensity
1,B1,4.5

# Target: SpCyk3
# Experiment: as above
# Experimental: as §1
row,Binder,SPOT peptide array binding signal intensity
1,B1,21

# Target: SpHof1
# Experiment: as above
# Experimental: as §1
row,Binder,SPOT peptide array binding signal intensity
1,B1,186

# Target: SpHof1-2
# Experiment: as above
# Experimental: as §1
row,Binder,SPOT peptide array binding signal intensity
1,B1,50

# Target: SpHof1-3
# Experiment: as above
# Experimental: as §1
row,Binder,SPOT peptide array binding signal intensity
1,B1,321

# Target: SpHse1
# Experiment: as above
# Experimental: as §1
row,Binder,SPOT peptide array binding signal intensity
1,B1,573

# Target: SpLsb1
# Experiment: as above
# Experimental: as §1
row,Binder,SPOT peptide array binding signal intensity
1,B1,5

# Target: SpLsb4
# Experiment: as above
# Experimental: as §1
row,Binder,SPOT peptide array binding signal intensity
1,B1,131

# Target: SpMyo1
# Experiment: as above
# Experimental: as §1
row,Binder,SPOT peptide array binding signal intensity
1,B1,4.75

# Target: SpNbp2
# Experiment: as above
# Experimental: as §1
row,Binder,SPOT peptide array binding signal intensity
1,B1,287

# Target: SpPex13
# Experiment: as above
# Experimental: as §1
row,Binder,SPOT peptide array binding signal intensity
1,B1,79.5

# Target: SpRvs167
# Experiment: as above
# Experimental: as §1
row,Binder,SPOT peptide array binding signal intensity
1,B1,43

# Target: SpSla1-D1-D2
# Experiment: as above
# Experimental: as §1
row,Binder,SPOT peptide array binding signal intensity
1,B1,6

# Target: SpSla1-D3
# Experiment: as above
# Experimental: as §1
row,Binder,SPOT peptide array binding signal intensity
1,B1,47
